The molecules below were run against Neuropilin-1 (Homo sapiens) (UniProt O14786) (assay: NRP-1 b1b2 CendR peptide binding inhibitors, dose response, biochemical, FP and AlphaScreen panel (AID 651650)). Details: NRP-1 b1b2 / RPARPAR peptide binding, FP or AlphaScreen; run 1, at 100 µM (top of the series).
Sequence of Neuropilin-1 (Homo sapiens) (O14786 whole entry, looked up): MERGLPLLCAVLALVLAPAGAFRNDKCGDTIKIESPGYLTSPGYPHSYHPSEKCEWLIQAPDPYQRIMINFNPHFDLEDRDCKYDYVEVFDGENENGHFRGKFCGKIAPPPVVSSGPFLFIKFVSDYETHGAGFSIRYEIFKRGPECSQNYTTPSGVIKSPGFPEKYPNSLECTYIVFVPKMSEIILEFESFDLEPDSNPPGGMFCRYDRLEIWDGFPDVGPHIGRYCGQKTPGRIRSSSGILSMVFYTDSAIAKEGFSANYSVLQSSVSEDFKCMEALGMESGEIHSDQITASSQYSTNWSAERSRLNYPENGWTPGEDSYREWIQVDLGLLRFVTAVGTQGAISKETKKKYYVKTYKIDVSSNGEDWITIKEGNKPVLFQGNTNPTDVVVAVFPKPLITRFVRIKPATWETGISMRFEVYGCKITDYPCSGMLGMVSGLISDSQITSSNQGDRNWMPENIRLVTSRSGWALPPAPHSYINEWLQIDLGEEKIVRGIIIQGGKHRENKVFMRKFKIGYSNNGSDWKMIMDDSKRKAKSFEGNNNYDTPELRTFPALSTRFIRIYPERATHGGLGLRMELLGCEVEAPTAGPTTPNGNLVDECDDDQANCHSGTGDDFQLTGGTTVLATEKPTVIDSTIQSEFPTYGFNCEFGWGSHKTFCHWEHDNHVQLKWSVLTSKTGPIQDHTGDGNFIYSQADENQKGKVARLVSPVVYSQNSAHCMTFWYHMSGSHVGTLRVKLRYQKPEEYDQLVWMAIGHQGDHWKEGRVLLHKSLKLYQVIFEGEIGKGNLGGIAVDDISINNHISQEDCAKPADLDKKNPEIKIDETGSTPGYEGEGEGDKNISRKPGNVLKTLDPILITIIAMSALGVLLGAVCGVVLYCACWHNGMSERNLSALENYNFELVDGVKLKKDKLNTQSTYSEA
Molecule `Nc1ccc(C(=O)Nc2ccc(Nc3ccncc3)cc2)c([N+](=O)[O-])c1` has an inhibition of 102%. Molecule `O=C1N[C@H](Cc2c[nH]c3ccccc23)COC(=O)[C@H](Cc2ccc(F)cc2)C/C=C\C[C@H]1CC(=O)N(CCO)Cc1ccccc1` has an inhibition of 41.5%. `C=C1C[C@@]23CCC4[C@@](C)(CCC[C@@]4(C)C(=O)O)C2CC[C@]1(O)C3` (stereo partly drawn) was tested, and the inhibition was 63.6%. `Nc1cc(S(=O)(=O)O)cc([N+](=O)[O-])c1O` was tested, and the inhibition was 74.8%. `Cc1ccc(NC(=S)Nc2cccc3ccccc23)cc1` showed an inhibition of 13.4%. For `O=C(NNC(=O)C1CCN(c2ncccn2)CC1)c1ccc(F)cc1`, the inhibition was 26.5%. `CN(C(=O)COC(=O)c1cnc(Cl)c(Cl)c1)C1CCCCC1` showed an inhibition of 49.2%. Molecule `O=C(NCCN1CCN(C(=O)c2cccc(OC(F)F)c2)CC1)c1cccc(OC(F)F)c1` has an inhibition of 0.403%. In the case of `COc1cccc(NC(=O)CSc2nc(O)c(C)c(=O)n2-c2ccc(C)cc2)c1`, the inhibition was 84.9%. Work on `COC(=O)C[C@H]1c2cc(F)ccc2S(=O)(=O)N1C(C)C` yielded an inhibition of 29.9%. `COc1cc(Cn2nnc3ccccc32)cc(Br)c1O` gave an inhibition of 37.3%. `Cc1nc2c(OCCC3CCCCC3)cccn2c1N(C)C(=O)CCC1CCCC1` gave an inhibition of 23.2%. For `CCC1=C(OC(=O)N(CC)CC)N2C(=O)OC(=NCCOC)[C@]2(Cc2ccccc2)[C@H]2C1=CC[C@H]1C(=O)N(CC(=O)OC)C(=O)[C@H]12`, the inhibition was 56.3%. For `N/C(CSc1ccc(Cl)cc1)=N\S(=O)(=O)c1ccc(Cl)cc1`, the inhibition was 37.6%. Molecule `CC(=O)c1cccc(S(=O)(=O)N2CCC(C(=O)O)(c3ccccc3)CC2)c1` has an inhibition of 49.1%. For `C=C1CCN([C@@H](CC(C)C)C(=O)NCCC(C)C)S(=O)(=O)c2ccccc21`, the inhibition was 35.9%. With `CC(=O)Oc1cc2c(c3ccccc13)CCC2=O` the inhibition was 23.4%. Work on `Cc1ccc2cc(CN(c3ccccc3C)S(=O)(=O)c3ccccc3)c(=O)[nH]c2c1` yielded an inhibition of 41.9%. With `CN(c1ccc(OCC(=O)OCC(=O)Nc2ccc([N+](=O)[O-])cc2)cc1)S(=O)(=O)c1cccs1` the inhibition was 58.7%. For `C=CCNC(=O)c1onc(CSc2ccc(F)c(F)c2)c1C(=O)NCC=C`, the inhibition was 38.7%. With `Cc1ccc(C(=O)N/C(=C\c2ccc(-c3ccccc3[N+](=O)[O-])o2)C(=O)NCCCN2CCOCC2)cc1` the inhibition was 13.2%. For `Cc1cc(S(=O)(=O)NC2CCCCC2)ccc1OCC(=O)N1CCOCC1`, the inhibition was 97.6%. For `O=C(Nc1cc(C(F)(F)F)ccc1N1CCCC1)C1CC(=O)N(Cc2ccccc2)C1` (stereo not drawn), the inhibition was 2.78%. Work on `COCCNC(=S)N(CCc1c(C)[nH]c2ccc(F)cc12)Cc1cccs1` yielded an inhibition of 34.4%. `CCN1C(=O)C(=O)c2cc(C)ccc21` was tested, and the inhibition was 13.5%. `OCCC1CCCCN1CC(O)COCc1ccc(Cl)cc1` (stereo not drawn) gave an inhibition of 22.3%. `O=C(c1ccco1)N1CCN(C(=O)c2ccccc2OC(=O)C23CC4CC(CC(C4)C2)C3)CC1` was tested, and the inhibition was 74.6%. `NC(=O)CC[C@H](NC(=O)c1ccc(F)cc1)C(=O)N1CCN(Cc2ccc3c(c2)OCO3)CC1` showed an inhibition of 28.6%. In the case of `CCCc1c(C)nc(N2CCN(c3ccccc3OC)CC2)[nH]c1=O`, the inhibition was 37.3%. `Cc1nnc(SC(C)C(=O)Nc2ccc(S(=O)(=O)NC3CCCCC3)cc2)s1` (stereo not drawn) showed an inhibition of 21.8%. Molecule `Cc1cc2cc(CNC(=O)c3ccco3)ccc2n1C` has an inhibition of 40.6%. For `Fc1cnc(N2CCOCC2)nc1N1CCOCC1`, the inhibition was 49%. `CC1CCC(NC(=O)C2CCC(CNS(=O)(=O)c3cccc4cccnc34)CC2)CC1` (stereo not drawn) showed an inhibition of 19%. `Cc1ccc(CN(CC(=O)NC2CCCCC2)C(=O)c2csnn2)cc1` showed an inhibition of 30.2%. Molecule `COc1ccc(/C=N/NC(=O)c2nn(-c3ccc(Cl)cc3)c(=O)c3c(N)scc23)cc1` has an inhibition of 17.8%. Molecule `O=C(c1ccc(-c2cccc(Cl)c2)o1)N1CCN(c2ccc([N+](=O)[O-])cc2)CC1` has an inhibition of 21.7%. For `O=C(O/N=C1/CCSc2ccccc21)c1ccccc1`, the inhibition was 17.1%. `COc1cccc(OCC(=O)NNC(=S)Nc2ccc(Cl)cc2Cl)c1` was tested, and the inhibition was 27.2%.

From PubChem BioAssay AID651650 (Sanford-Burnham Center for Chemical Genomics, 2012)
